Only some compounds are listed: those with a hit (about 6.7% of all), similar ones and a draw of the others.
Pf Dd2 inh: P. falciparum Dd2 growth inhibition; SYBR Green, 72 h; hits give low values; activity change, % at 10 µM; actives 2.3% (n = 94,000); in the data active = activity change below about -80%
C diff HTS: inhibitors of Clostridium difficile growth | Clostridium difficile clinical isolate growth, OD600, 24 h; hits give low values | growth activity, negative = inhibition, % at 16 µg/mL (by protocol) | actives 0.25% (n = 86,000) | AID 1259249;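 active = mean growth activity at or below -80% and every replicate also at or below -80%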;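 note: 0% = DMSO wells and -100% = levofloxacin 16 µg/mL wells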
Tcruzi prolif: inhibitors of T. cruzi proliferation. T. cruzi beta-gal in NIH3T3, GalScreen luminescence, 90 h. inhibition, % at 8.34 µM. actives 5.9% (n = 77,000). AID 624255;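 active = mean inhibition above about 93%, with at least 55% of replicates each passing it, limit read from the data, passing the limit was not always enough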
* marks the source's active call; other numbers are inactive results.

Cc1cccc(-c2ccc(C3[C@@H]4CN(Cc5cccc(F)c5)C[C@H]3N4)cc2)c1 (stereo partly specified) was read as Pf Dd2 inh 15 and C diff HTS -97*.
Screening Cc1noc(C)c1NC(=O)N(C)C[C@@H]1Oc2ccc(NS(=O)(=O)c3cn(C)cn3)cc2CC(=O)N([C@H](C)CO)C[C@H]1C returned Pf Dd2 inh -83*, C diff HTS 4 and Tcruzi prolif -8.
`Cc1noc(C)c1S(=O)(=O)Nc1ccc2c(c1)C(=O)N([C@H](C)CO)C[C@H](C)[C@@H](CN(C)C(=O)NC1CCCCC1)OCCCC[C@H](C)O2` gave Pf Dd2 inh -12, C diff HTS 2 and Tcruzi prolif -66.
`C[C@H](CO)N1C[C@H](C)[C@@H](CN(C)Cc2ccc(Oc3ccccc3)cc2)Oc2c(NC(=O)CCCCCC(=O)Nc3ccccc3N)cccc2C1=O` gave Pf Dd2 inh -90* and C diff HTS -1.
`COc1ccc2c3c(n(C)c2c1)[C@@H](CO)N(Cc1cccnc1)CC31CCN(C(=O)c2cccnc2)CC1` gave Pf Dd2 inh -44 and C diff HTS -4.
Screening C[C@H](CO)N1C[C@H](C)[C@H](CN(C)C(=O)Nc2ccccc2)OCCCC[C@H](C)Oc2ccc(NS(=O)(=O)c3cccs3)cc2C1=O returned C diff HTS 5 and Tcruzi prolif 42.
`C[C@@H]1CN([C@@H](C)CO)C(=O)c2cc(NC(=O)Nc3ccc(C(F)(F)F)cc3)ccc2O[C@H]1CN(C)CC1CCCCC1` gave Pf Dd2 inh -86*, C diff HTS -2 and Tcruzi prolif 57.
Screening COc1cccc(C#Cc2ccc([C@@H]3[C@@H](CO)N4C(=O)CN(C(C)=O)C[C@@H]34)cc2)c1 returned Pf Dd2 inh 8 and C diff HTS -18.
`C[C@H](CO)N1C[C@H](C)[C@@H](CN(C)Cc2ccc(C(=O)O)cc2)OCCCC[C@H](C)Oc2ccc(NC(=O)Nc3cccc4ccccc34)cc2C1=O` gave Pf Dd2 inh 34, C diff HTS -5 and Tcruzi prolif 12.
COc1ccccc1C#Cc1ccc([C@H]2[C@@H](C#N)N(C(=O)C3CC3)[C@H]2CO)cc1 was read as Pf Dd2 inh -85*, C diff HTS 5 and Tcruzi prolif 91.
Screening CO[C@@H]1CN(C)C(=O)c2ccc(NC(=O)c3ccc4c(c3)OCO4)cc2OC[C@@H](C)N(Cc2ccc3c(c2)OCO3)C[C@H]1C returned Pf Dd2 inh -85*, C diff HTS 5 and Tcruzi prolif 92.
For C[C@H]1CN([C@@H](C)CO)C(=O)c2cc(C#Cc3ccccc3F)cnc2O[C@H]1CN(C)C(=O)C1CCC1 the results were Pf Dd2 inh -35, C diff HTS 0 and Tcruzi prolif 84.
For CN1CCN(C(=O)C[C@H]2C[C@@H]3c4cc(NC(=O)CC5CC5)ccc4O[C@@H]3[C@H](CO)O2)CC1 the results were Pf Dd2 inh 6, C diff HTS 3 and Tcruzi prolif -3.
Screening CCC(=O)N(C)C[C@@H]1Oc2cc(C#CCC(C)C)ccc2S(=O)(=O)N([C@@H](C)CO)C[C@H]1C returned Pf Dd2 inh -13, C diff HTS -12 and Tcruzi prolif 51.
Screening O=C(C[C@H]1CC[C@H]2[C@@H](COC[C@H](O)CN2C(=O)Nc2ccc(Cl)c(Cl)c2)O1)NC1CCC1 returned C diff HTS -92* and Tcruzi prolif -32.
Screening CCCc1cn(CC[C@@H]2CC[C@H](NS(=O)(=O)c3ccc(-c4ccccc4)cc3)[C@H](CO)O2)nn1 returned Pf Dd2 inh -92*, C diff HTS -5 and Tcruzi prolif 52.
Screening CC(=O)N1[C@H](CO)[C@@H](c2ccccc2)[C@@H]1CN(CC1CCC1)C(=O)CN(C)C returned Pf Dd2 inh -1, C diff HTS 1 and Tcruzi prolif 27.
Cc1noc(C)c1S(=O)(=O)Nc1ccc2c(c1)C(=O)N([C@H](C)CO)C[C@H](C)[C@@H](CN(C)Cc1ccc(-c3ccccc3)cc1)O2 was read as Pf Dd2 inh 30, C diff HTS -16 and Tcruzi prolif -96.
`CC(=O)N1CC[C@@H]2[C@H]1c1cc(-c3ccc(C#N)cc3)ccc1N(C)[C@H]2CO` gave Pf Dd2 inh 0, C diff HTS -4 and Tcruzi prolif 65.
`COc1ccc2c3c(n(C)c2c1)[C@H](CO)N(C(=O)Nc1ccc(F)cc1)CC31CCN(Cc2ccccn2)CC1` gave Pf Dd2 inh -89* and C diff HTS -4.
Screening CCCC#Cc1ccc2c(c1)O[C@H](CN(C)C(=O)NCCC)[C@H](C)CN([C@H](C)CO)S2(=O)=O returned Pf Dd2 inh -23, C diff HTS 6 and Tcruzi prolif -42.
For CC(C)CC#Cc1ccc2c(c1)O[C@H](CN(C)C(=O)C1CCOCC1)[C@H](C)CN([C@H](C)CO)S2(=O)=O the results were Pf Dd2 inh -11, C diff HTS 11 and Tcruzi prolif 84.
`CNC[C@@H]1OCCCC[C@H](C)Oc2ccc(NC(=O)CCC(F)(F)F)cc2C(=O)N([C@H](C)CO)C[C@@H]1C` gave Pf Dd2 inh 38, C diff HTS -3 and Tcruzi prolif 29.
Screening CC(=O)N1[C@@H]2Cn3c(ccc(C4=CCCC4)c3=O)[C@H]1[C@@H](C(=O)N[C@H](C)c1ccccc1)[C@@H]2CO returned Pf Dd2 inh 6, C diff HTS -4 and Tcruzi prolif -9.
Screening C=C/C=C/[C@@H]1C(=C)CN2[C@H]1[C@H](Cc1ccccc1)OC(=O)[C@@H]2Cc1ccccc1 returned C diff HTS -4.
`COc1ccc(C#Cc2ccc([C@H]3[C@H](CO)N4CCCCN(S(=O)(=O)c5ccccc5)C[C@@H]34)cc2)cc1` gave Pf Dd2 inh -63, C diff HTS 64 and Tcruzi prolif 54.
O=C(C[C@H]1CC[C@@H]2[C@H](COC[C@@H](O)CN2Cc2cc(F)cc(F)c2)O1)NC1CCCC1 was read as Pf Dd2 inh -32, C diff HTS -4 and Tcruzi prolif 64.
Screening CCC(=O)N1CCCCN2[C@H](CO)[C@@H](c3ccc(/C=C/c4ccccc4)cc3)[C@H]2C1 returned Pf Dd2 inh -26, C diff HTS -1 and Tcruzi prolif 91.
`COc1ccccc1C(=O)Nc1ccc2c(c1)C(=O)N(C)[C@@H]1CC[C@@H](CC(=O)NCc3ccc(Cl)c(Cl)c3)O[C@@H]1CO2` gave Pf Dd2 inh -50, C diff HTS 13 and Tcruzi prolif 88.
`COc1cccc(S(=O)(=O)N(C)C[C@@H]2OCc3cn(nn3)CCCC(=O)N([C@@H](C)CO)C[C@@H]2C)c1` gave Pf Dd2 inh -8, C diff HTS -1 and Tcruzi prolif -110.

Screening data: PubChem, Broad Institute
